Assay outcomes from PubChem BioAssay.
A selection: hits, their analogues and other compounds. The true share with any hit is near 2.9%.
HSF1 activator: HSF-1 activators, primary screen, NIH3T3-HGL cells, MG132 stress, luminescence, single point. NIH3T3-HGL HSF-1 luciferase reporter, 8 h; 100% = twice DMSO control signal. activation, % at 9 µM. 300,000 compounds, 1.7% hits;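 active = mean replicate activation of at least 50% with a set share of replicates each reaching 50%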;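 also: 0% = median of the neutral control wells and 100% = twice that signal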
S1P4 agonist: S1P4 receptor agonists, primary screen, cell-based; 220,000 compounds, 0.35% hits; activation, % at 4.98 µM; S1P4-expressing cell line, agonist reporter assay; in the data active = activation above about 11%;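 also: 0% = DMSO vehicle and 100% = reference agonist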
Target sequence (O95977 whole entry, looked up): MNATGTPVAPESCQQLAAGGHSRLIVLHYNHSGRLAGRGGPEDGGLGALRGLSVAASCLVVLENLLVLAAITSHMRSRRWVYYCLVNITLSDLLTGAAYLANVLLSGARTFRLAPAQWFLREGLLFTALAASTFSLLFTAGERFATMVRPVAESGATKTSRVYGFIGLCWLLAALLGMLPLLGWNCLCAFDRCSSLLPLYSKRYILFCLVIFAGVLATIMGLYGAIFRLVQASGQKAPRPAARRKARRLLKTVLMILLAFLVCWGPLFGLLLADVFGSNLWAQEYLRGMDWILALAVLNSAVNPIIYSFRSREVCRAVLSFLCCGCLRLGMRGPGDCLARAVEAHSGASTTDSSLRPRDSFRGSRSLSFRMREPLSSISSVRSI
HSF1 inh: HSF1 inhibitors in luciferase reporter cells, primary screen, cell-based, NIH3T3, luminescence; activity change, negative = inhibition, % at 7.5 µM (by protocol); NIH3T3-HGL HSE-luciferase, MG132-induced, luminescence 8 h; active compounds read low; AID 2098, 2009; 300,000 compounds, 0.77% hits;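 active = more than half of replicate wells show activity change below -50%, luminescence cut by over half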;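 also: luciferase reports HSF-1 transcriptional activity via heat shock element; 0% = median of DMSO wells and -100% = zero luminescence signal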
S1P3 antag: S1P3 receptor antagonists, primary screen, cell-based; Sphingosine 1-phosphate receptor 3 (Homo sapiens), Q99500; CHO S1P3 NFAT-BLA reporter, FRET fluorescence, antagonist mode; inhibition, % at 4.98 µM; 170,000 compounds, 0.27% hits;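 active = inhibition above the plate cutoff, the mean inhibition of test wells on that plate plus 3 SD, cut at about 28% in these data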;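 also: cells challenged with S1P at its EC80 of 0.8 µM; blue over green emission ratio from cleaved BLA substrate after 4 h stimulation; 0% = S1P-stimulated wells and 100% = unstimulated DMSO-only wells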
Hsp70 activator: Hsp70 transcriptional activators, primary screen, cell-based, HeLa, Hsp70 promoter luciferase, luminescence, 10 µM; activation, % at 10 µM; HeLa Hsp70 promoter luciferase reporter; scaled: vehicle 0, proteasome-inhibitor control 100%; 200,000 compounds, 0.04% hits;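 active = activation above the mean across all tested compounds plus 3 SD, cutoff set per campaign, cut at about 5.5% in these data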;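 also: 100% = MG132 at 30 µM as the positive control and 0% = DMSO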
S1P4 antag: S1P4 receptor antagonists, primary screen, cell-based | Sphingosine 1-phosphate receptor 4 (Homo sapiens), O95977 | S1P4-expressing cells, antagonist mode, reporter read-out | inhibition, % at 4.98 µM | 220,000 compounds, 0.26% hits | AID 1510, 2009; in the data active = inhibition above about 29%;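 also: 0% = wells stimulated with agonist and 100% = vehicle wells without agonist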
* marks the source's active call; other numbers are inactive results; x = no result shown.

SMILES	HSF1 activator	S1P4 agonist	HSF1 inh	S1P3 antag	Hsp70 activator	S1P4 antag
CC(NC(=O)c1ccc(NC2=NC3CS(=O)(=O)CC3S2)cc1)c1ccccc1 (stereo unspecified)	-21.0	x	-3.7	x	x	x
CCOC(=O)N1CCN(S(=O)(=O)c2ccc3c(c2)SCC(=O)N3)CC1	-6.6	0.5	-3.4	-3.2	-0.3	20.3
CCOC(=O)N1CCN(c2nc(C)c3c(n2)CCCC3=O)CC1	-77.2	1.2	-69.5*	-5.4	0.1	-11.8
CCCCn1c(N)c(N(CC(C)C)C(=O)CSCc2c(C)noc2C)c(=O)[nH]c1=O	-5.7	x	-4.7	x	x	x
c1ccc(N2CCN(c3cnc4ccccc4n3)CC2)cc1	74.8*	-1.6	34.3	x	-0.3	-8.4
COc1ccccc1NC(=O)COc1ccccc1	-4.5	0.4	10.5	x	-0.4	5.5
CC(/C=C/c1ccc2c(c1)OCO2)=N/NC(=O)c1cccnc1	4.4	0.8	-2.2	9.5	0.7	-21.2
CCOC(=O)N1CCN(S(=O)(=O)c2cc(OCC)ccc2OCC)CC1	-16.5	-0.6	2.0	-0.6	0.3	-10.9
COc1ccc(CCC(=O)NC(C)c2ccccc2)cc1OC (stereo unspecified)	-5.8	x	5.5	x	x	x
CCNc1ccc(S(=O)(=O)N(C)C)cc1NCC(=O)Nc1ccccc1Br	115.4*	-0.5	54.6	-14.6	-0.3	-3.0
Cc1sc(NC(=O)c2ccco2)c(CN2CCN(c3ccc(F)cc3)CC2)c1C	86.9*	1.1	32.8	x	-0.3	7.7
O=C1CCCC(=O)N1c1ccc(N2CCN(c3ccc([N+](=O)[O-])cc3)CC2)c([N+](=O)[O-])c1	1.9	4.0	-2.0	-3.9	-0.5	-24.1
CN(C)/C=C1/C(=O)N(c2ccc([N+](=O)[O-])cc2)N=C1c1ccccc1	55.9*	0.9	35.4	10.5	-0.3	-2.4
COc1cc(N/N=C/c2ccccc2O)ncn1	65.2*	-0.1	21.3	1.5	0.0	-14.2
O=C(Nc1ccc(N2CCCCC2)cc1)c1ccccn1	-71.3	-0.4	-66.9*	-18.5	-0.7	6.4
COc1ccc(CCNC(=O)CCn2c(SCC(=O)N3CCCC3)nc3ccccc3c2=O)cc1OC	4.0	-0.5	-3.6	-8.3	x	-8.0
O=C(CSc1nc2ccccc2c(=O)n1Cc1ccco1)NCc1ccccc1	-1.0	-0.7	1.6	76.4*	-0.3	5.0
COc1ccc(-c2nc(-c3ccccn3)ncc2S(C)(=O)=O)cc1	-4.4	0.9	-5.0	-1.9	-0.2	9.8
O=C(N/C(=C\c1ccc(Br)cc1)C(=O)N1CCCC1)c1cccs1	6.1	-0.8	-9.7	-22.3	0.8	5.9
Cn1c(SCc2nc3ccccc3c(=O)[nH]2)nc2ccccc21	40.0	-1.5	18.6	-3.8	0.3	-11.6
CCN1C(=O)[C@@H]2[C@@H](c3ccc(-c4ccc(C(C)=O)cc4)cc3)N3CCCC[C@@]3(C(=O)OC)[C@@H]2C1=O	6.2	x	6.1	x	x	x
Cc1ccc(Sc2ccc(NC(=O)CCl)cc2)c(C)c1	75.7*	-0.1	41.0	-3.2	-0.3	3.4
CSCC(=O)N1CCc2ccc(NC(=O)c3ccccc3Cl)cc2C1	40.9	x	20.3	x	x	x
COc1cccc(CNC(=O)C2CCN(S(=O)(=O)c3ccc4c(c3)CC(C)N4C(C)=O)CC2)c1 (stereo unspecified)	8.6	x	-6.0	x	x	x
Cc1ccc(NC2CC(=O)N(Cc3ccccc3)C2=O)cc1 (stereo unspecified)	55.8*	-1.7	24.0	x	-0.4	-19.2
O=C(Nc1ccc([N+](=O)[O-])cc1)Nc1ccc2c(c1)OCCO2	64.1*	-0.3	31.0	6.6	0.0	-6.9
Fc1ccc(-c2ccnc(=S)[nH]2)cc1	11.2	-2.3	8.6	x	0.0	-7.2
CCN(CC)c1nc(N)c(C#N)c(CC#N)c1C#N	10.9	x	5.2	x	x	x
CCc1cccc(NC(=O)C2CCCN(c3ncnc4c3nc3n4CCCCC3)C2)c1 (stereo unspecified)	4.0	x	3.9	x	x	x
CC(=O)N(Cc1ccco1)c1nc(C(=O)Nc2ccc(Cl)cc2)c(C)s1	53.0*	0.1	15.4	0.1	0.2	-14.5
